Measurements as given in PubChem BioAssay (NCATS).
Activity calls are given as the source filed them. Calls come from the whole dose curve.

Experiment: qHTS drug screen for cell cycle checkpoint inhibitors in PARPi-resistant BRCA-mutant ovarian cancer cell lines. (AID 1963452)
Conditions: PEO1/OlaR viability, CellTiter-Glo luminescence, 96 h, stronger effect = lower value
From the text: Women's Malignancies Branch, Center for Cancer Research (CCR),
National Cancer Institute (NCI), National Institutes of Health (NIH), Bethesda, MD
Poly (ADP-ribose) polymerase inhibitors (PARPis) have changed the treatment paradigm in breast cancer gene (BRCA) - mutant high-grade serous ovarian carcinoma (HGSC). However, most patients eventually develop resistance to PARPis, highlighting an unmet need for improved therapeutic strategies. Using high-throughput drug screens, we identified ataxia telangiectasia and rad3-related protein/checkpoint kinase 1 (CHK1) pathway inhibitors as cytotoxic and further validated the activity of the CHK1 inhibitor (CHK1i) prexasertib in PARPi-sensitive and -resistant BRCA-mutant HGSC cells and xenograft mouse models. CHK1i monotherapy induced DNA damage, apoptosis, and tumor size reduction. We then conducted a phase 2 study (NCT02203513) of prexasertib in patients with BRCA-mutant HGSC. The treatment was well tolerated but yielded an objective response rate of 6% (1 of 17; one partial response) in patients with previous PARPi treatment. […] BRCA reversion mutation in previously PARPi-treated BRCA-mutant patients was not associated with resistance to CHK1i.
Among others, 1082 oncology drugs, both approved and investigational, were prioritized based on their status in clinical trial development. […] Drugs with average Z-AUC values less than -1.0 in all three cell lines were classified as "hits" resulting in 151 oncology drug hits. The screen also confirmed cross-resistance between olaparib and other PARPis (rucaparib, niraparib, and talazoparib) in PARPi-resistant PEO1/OlaR and PEO4.
[1] G. L. Lin, K. M. Wilson, M. Ceribelli, B. Z. Stanton, P. J. Woo, S. Kreimer, E. Y. Qin, X. Zhang, J. Lennon, S. Nagaraja, P. J. Morris, M. Quezada, S. M. Gillespie, D. Y. Duveau, A. M. Michalowski, P. Shinn, R. Guha, M. Ferrer, C. Klumpp-Thomas, S. Michael, C. McKnight, P. Minhas, Z. Itkin, E. H. Raabe, L. Chen, R. Ghanem, A. C. Geraghty, L. Ni, K. I. Andreasson, N. A. Vitanza, K. E.Warren, C. J. Thomas, M. Monje, Therapeutic strategies for diffuse midline glioma from high-throughput combination drug screening. Sci. Transl. Med. 11, (2019).
[2] T. M. Yamamoto, A. McMellen, Z. L. Watson, J. Aguilera, R. Ferguson, E. Nurmemmedov, T. Thakar, G. L. Moldovan, H. Kim, D. M. Cittelly, A. M. Joglar, E. P. Brennecke, H. Wilson, K. Behbakht, M. J. Sikora, B. G. Bitler, Activation of Wnt signaling promotes olaparib resistant ovarian cancer. Mol. Carcinog. 58, 1770 - 1782 (2019).
PROTOCOL TABLE (as described by Inglese J, Shamu CE and Guy RK. 2007)
SEQUENCE No. (e.g., 1, 2, 3, etc.); […] (e.g., Cells, Incubation, Reagent, etc.); VALUE; DESCRIPTION.
1; Compounds; 20nL; 1536-well white tissue culture-treated plates.
2; Cells; 5 uL; PEO1, PEO4, and PEO1/OlaR cells at 600 cells per well.
3; Incubation; 96 hr; 37C, 95% humidity, 5% CO2.
4; Reagent; 3 uL; CellTiter-Glo (Promega).
5; Incubation; 15 min; room temperature.
6; Detection; Luminescence, PHERAstar (BMG Labtech) plate reader.
NOTES (numbers refer to Sequence numbers above)
1. MIPE 5.0 compounds were acoustically dispensed by Echo Acoustic Liquid Handler (Beckman Coulter Life Sciences). Each compound was plated at an 11-point concentration range with 1:3 dilution. Bortezomib, a proteasome inhibitor (final concentration, 20 uM), was used as a positive.
2. PEO1, PEO4, and PEO1/OlaR were trypsinized and dispensed in 5 uLof growth medium using a Multidrop Combi dispenser at a density of 600 cells per well to allow compounds to be present during the exponential growth phase.
3. Plates were incubated for 96 hours at standard incubator conditions and covered by a stainless steel gasketed lid to prevent evaporation.
4. Three microliters of CellTiter-Glo (Promega) were added to each well.
5. Plates were incubated at room temperature for 15 min with a stainless-steel lid in place.
6. Luminescence readings were taken using PHERAstar (BMG Labtech). […]

[1] = measured here: PEO1 parental Z-AUC

| SMILES | Z-AUC | Z-AUC [1] | Z-AUC (measured here: PEO4 Z-AUC) |
| --- | --- | --- | --- |
| CCCCCN(C)CCC(O)(P(=O)(O)O)P(=O)(O)O | 0.387 (inactive) | 1.32 | 1.05 |
| O=C(Nc1c(Cl)cncc1Cl)c1ccc(OC(F)F)c(OCC2CC2)c1 | 0.0747 (inactive) | 0.551 | 0.508 |
| CC1(C)Cc2c(sc(NC(=S)NC(=O)c3ccccc3)c2C(=O)O)CO1 | -0.088 (inactive) | -0.241 | 0.00999 |
| Cc1ccn(-c2ccc(-c3ncco3)cc2)c(=O)c1-c1ccc2nc(N)ncc2c1 | 1.02 (inactive) | 0.788 | 1.07 |
| CC(C)(C)C(=O)Oc1ccc2c(c1)nc(NC(=O)c1cccc([N+](=O)[O-])c1)n2CCCO | -0.205 (inactive) | 0.0755 | -0.141 |
| CC(C)n1cnc2c(NCCCCCCNC(=O)OC(C)(C)C)nc(NCCO)nc21 | 0.728 (inactive) | 0.841 | 1.56 |
| O=C(NC1CCOCC1)c1ccc(-c2cc(-c3cn[nH]c3-c3ccccn3)ccn2)cc1 | 0.761 (inactive) | 0.819 | 0.929 |
| O=C(NOCC(O)CO)c1cc(Br)c(F)c(F)c1Nc1ccc(I)cc1F (configuration not stated) | 0.348 (inactive) | 0.513 | 0.38 |
| C[C@]12CC[C@@H]3c4ccc(O)cc4C[C@@H](CCCCCCCCCS(=O)CCCC(F)(F)C(F)(F)F)[C@H]3[C@H]1CC[C@H]2O (some centres not stated) | -0.724 (inactive) | -0.171 | -1.07 |
| CCc1ccc(OCc2ccccc2C(=O)Nc2ccc3nc(C)cc(N)c3c2)cc1 | -0.061 (inactive) | -0.206 | -0.159 |
| COc1cc2ncnc(Nc3ccc(F)c(Cl)c3)c2cc1OCCCN1CCOCC1 | 0.988 (inactive) | 0.863 | 0.585 |
| CC(=O)Oc1cc2c(s1)CCN(C(C(=O)C1CC1)c1ccccc1F)C2 (configuration not stated) | 0.888 (inactive) | 0.469 | 0.814 |
| COc1cc(N2CCC(N3CCN(C)CC3)CC2)ccc1Nc1ncc(Cl)c(Nc2ccccc2S(=O)(=O)C(C)C)n1 | -0.172 (inactive) | -0.594 | -0.618 |
| CC(C)(C)OC(=O)N[C@H]1CCCCCC=C[C@@H]2C[C@@]2(C(=O)NS(=O)(=O)C2CC2)NC(=O)[C@@H]2C[C@@H](OC(=O)N3Cc4cccc(F)c4C3)CN2C1=O | 0.565 (inactive) | 0.658 | 1.2 |
